Among all 94,000 compounds or so, about 4,000 (4.3%) were called active. Another 29% or so got no clear call; they are omitted. The list comes from a sample in which actives are over-represented; it also holds similar structures and randomly drawn compounds. Unmarked numbers belong to inactive results. Calls follow the shape of the dose curve; as a rule, active = well fitted inhibition curve with a large enough effect; inconclusive = small, poorly fitted or top-dose-only effect; inactive = no such curve, though single readings can be large or run the other way.
assay: Cytotoxic Profiling in NIH 3T3 Cell Line of Diverse Libraries Using Quantitative High-Throughput Screening; settings: NIH 3T3 viability, CellTiter-Glo ATP luminescence, 48-72 h; series mostly up to 96.7 µM; activity change, negative = cytotoxicity: at the top concentration; also: nearly all actives have a fitted effect of over 55% in size
Summary of the method: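 Cells were seeded at 400 per well, treated with pin-transferred compound, and kept 48 or 72 hr at 37 °C before CellTiter-Glo addition and luminescence imaging of cellular ATP.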
% is scaled to controls: 0 for no effect and ±100 for the full control effect; potency is read from the fitted curve at half-maximal effect.

| SMILES | activity change, negative = cytotoxicity | Potency | outcome |
| --- | --- | --- | --- |
| CCN1C(=O)COC[C@@H]1C(O)c1ccc(NC(=O)Cc2ccc(OC)cc2)cc1 (some centres not stated) | – | – | inactive [at 174 µM] |
| C[S+](=O)([O-])c1cccc(-c2ncc3c(n2)OCCN(Cc2ccc(F)cc2F)C3=O)c1 | – | 28.2 µM (active) | – |
| CN1CC(=O)N(C2CCCNCC2)Cc2c1ncnc2N1CCCC(F)C1 (configuration not stated) | -4.05% | – | – |
| CNC(=O)N1CCc2nc(N3CCOCC3)[nH]c(=O)c2CC1 | – | – | inactive |
| Cn1cc(CN2CCOC[C@H](Oc3ccc(S(C)(=O)=O)cc3)C2)c2ccccc21 | – | 28.2 µM (active) | – |
| Cc1nc(-c2c3n(c(=O)n(CC(=O)Nc4ccccc4C)c2=O)CCCCC3)no1 | -7.9% | – | – |
| Cc1cc(C(=O)NCC(C)C)c2c(C3CCNC3)noc2n1 (configuration not stated) | 2.92% [at 138 µM] | – | – |
| CNC(=O)C1CCN(c2nccc(Nc3ccccc3F)n2)CC1 | -43.4% [at 138 µM] | – | – |
| O=C(NC[C@H]1O[C@H](Cc2cc(-c3ccccc3)on2)CC[C@@H]1O)C1CCC1 | – | – | inactive |
| Cc1cc(CNC(=O)C2CCCN(C3CCN(CCc4ccccc4)CC3)C2)on1 (configuration not stated) | 0.71% | – | – |
| Oc1ccccc1CN1CCOC[C@H]1c1ncc(-c2ccc(C(F)(F)F)cc2)[nH]1 | – | 50.1 µM (active) | – |
| O=C(c1nc2sccn2c1CN1CCCC(CO)C1)N1CCCCC1 (configuration not stated) | -1.87% | – | – |
| O=C(NCC1CCOCC1)C1COc2ccccc2O1 (configuration not stated) | 0.377% | – | – |
| CCN1C(=O)CCN(C(=O)NCCCOC)CC12CCOCC2 | 2.65% | – | – |
| O=C(c1ccc2cc[nH]c2c1)N1CCN(Cc2cnc[nH]2)CC(O)C1 (configuration not stated) | -0.94% | – | – |
| O=C(Nc1cccc(F)c1)c1cc2n(n1)CC(c1ccc(Cl)cc1)OC2 (configuration not stated) | – | – | inactive |
| c1cncc(-c2noc(C3CCCN(Cc4cc5n(n4)CCNC5)C3)n2)c1 (configuration not stated) | 1.2% | – | – |
| Cc1cc(=O)n(CC(=O)Nc2cccc(Cl)c2C)c(N2CCc3ccccc3C2)n1 | 2.06% | – | – |
| CCCOC(=O)N1CCCC(c2nccn2CCCN(C)C)C1 (configuration not stated) | – | – | inactive |
| Cc1ccc(-c2cc3c(=O)n(CCNC(=O)Cc4c[nH]c5ccccc45)ccn3n2)cc1C | -17.1% | – | – |
| O=C(NCCn1cnc2ccccc2c1=O)C1CC(=O)N(c2n[nH]c3ccccc23)C1 (configuration not stated) | -4.68% | – | – |
| CCc1c(C)nn(CCNc2ncnc3c2c(C)nn3C)c1C | -25.9% | – | – |
| Cc1cc(C(=O)N2CCC(N3C(=O)C(O)C34CCCCC4)CC2)nn1C (configuration not stated) | -3.23% | – | – |
| COc1ccc(C2Cn3cnc(C(=O)N4CCC(C(=O)NC5CCCC5)CC4)c3CO2)cc1 (configuration not stated) | -13.7% | – | – |

| SMILES | activity change, negative = cytotoxicity | Potency | outcome |
| --- | --- | --- | --- |
| CC(C)NC(=O)NC1CCCN(c2ccc3nnc(C4CC4)n3n2)C1 (configuration not stated) | 2.65% [at 138 µM] | – | – |
| O=C(c1ccoc1)N1CCCC(c2nc(CCOCC3CCCC3)no2)C1 (configuration not stated) | -12.7% | – | – |
| COc1ccccc1C(=O)N1CCCN(CCc2ccccc2)c2ccccc21 | – | 31.6 µM (active) | – |
| Cc1cc(N)n(CC(=O)N[C@@H]2COCC[C@@H]2OCc2c(C)noc2C)n1 | -6.92% | – | – |
| COc1ccc(-c2[nH]nc3ncc(C(=O)Nc4ccccc4)nc23)c(C)c1 | – | 28.2 µM (active) | – |
| CN(C)c1ccc(CN2CCOC[C@H]2c2ncc(-c3cccc(F)c3)[nH]2)cc1 | -27.2% [at 138 µM] | – | – |
| CCOCCN1C(=O)COC[C@@H]1[C@H](O)c1ccc(NC(=O)c2cnccn2)cc1 | -12.3% [at 138 µM] | – | – |
| N#Cc1cccc(CN2CCc3nc(N4CCc5ccccc5C4)[nH]c(=O)c3CC2)c1 | -0.249% | – | – |
| Cc1nc(N2CCC(NC(=O)c3ccc4c(c3)OCO4)CC2)cc(C(F)(F)F)n1 | -41.1% | – | – |
| O=C1NCc2ccccc2CC12CCN(Cc1ccc(CO)o1)C2 (configuration not stated) | -2.07% | – | – |
| COc1ccc(CNC(=O)NCC2Cn3cccc3CN2C)cc1 (configuration not stated) | 1.33% | – | – |
| CCc1noc(-c2cn(C3CCN(C(=O)c4ccc(Cl)cc4)C3)nn2)n1 (configuration not stated) | -37.5% | – | – |
| Cc1ccc(C)c(S(=O)(=O)c2nnn3c2nc(NCc2ccc(F)cc2)c2ccccc23)c1 | – | 28.2 µM (active) | – |
| COCCn1ncc(N2CCCC(CC(=O)NCc3cccc(C)c3)C2)cc1=O (configuration not stated) | – | – | inactive |
| O=C1CC(c2ccccc2)N(C(=O)CNC(=O)C2CCC2)CCCCCN1 (configuration not stated) | -5.49% | – | – |
| c1ccc(CO[C@@H]2CO[C@H]3[C@@H]2OC[C@@H]3n2nnnc2SCc2ccco2)cc1 | – | 89.1 µM (active) | – |
| Cc1noc(-c2ccccc2OC2CCN(C(=O)c3cnccc3C)C2)n1 (configuration not stated) | – | – | inactive |
| CC(=O)/C=C/C1=CC(C)(C)COc2ccc(O)cc21 | – | 25.1 µM (active) | – |
| CCn1cc(S(=O)(=O)N2CC[C@@H]3C(=O)NCCCCCCN(Cc4ccncc4)[C@@H]3C2)cn1 | -21.9% | – | – |
| O=C(Nc1cc(F)ccc1F)N1CCC(Oc2ncccc2C(=O)N2CCCCC2)C1 (configuration not stated) | -27.5% | – | – |
| Cc1ccnc(N2CC[C@@H]3[C@@H](CCC(=O)N3CCc3ccccn3)C2)n1 | -23.3% | – | – |
| CC1(CNc2ccccc2)COc2ccc(C(=O)NCc3cccc(F)c3)cc2N1 (configuration not stated) | – | 39.8 µM (active) | – |
| CC(=O)N1CCC(C(=O)NCC2CCN(c3cc(-c4ccc(C)cc4)[nH]n3)CC2)CC1 | -19.3% | – | – |

Reference: PubChem BioAssay AID1345082 (National Center for Advancing Translational Sciences (NCATS), 2018)
